Screening data deposited in PubChem by National Center for Advancing Translational Sciences (NCATS).
TDP1 cell noCPT: qHTS for Inhibitors of human tyrosyl-DNA phosphodiesterase 1 (TDP1): qHTS in cells in absence of CPT; DT40 Tdp1-/- hTDP1 cells, no CPT, ATP luminescence, 48 h; Potency, µM (highest dose often 46.2 µM), for the others: top-dose activity change, negative = growth inhibition, hits mostly inhibitors; hit rate 15% among 420,000; AID 686978, 2013; also: potency is read from the fitted curve at half-maximal effect; nearly all actives have a fitted effect of over 55% in size
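No-CPT arm: Tdp1-/-;hTDP1 DT40 cells (400/well) plus compounds, incubated ≥48 hr at 37 °C. Readout CellTiter-Glo luminescence.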
IL1B secr inh: inhibitors of inflammasome signaling (IL-1 beta secretion) | THP-1 LPS/ATP IL-1B secretion, AlphaLISA, 16 h; stronger effect = lower value | activity change, % at 57.5 µM | hit rate 4.7% among 360,000; in the data active = activity change below about -50%; inconclusive = mostly about -30% to -49%
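THP-1 cells pretreated 1 hr with compounds (up to 57.5 uM final), then stimulated with LPS (250 ng/mL final) plus ATP (1.25 mM final); secreted IL-1B measured by AlphaLISA after 16 hr, decreased signal indicating inhibition.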
HT1080-NT tox: kills 2HG-producing HT-1080-NT fibrosarcoma cells | HT-1080-NT fibrosarcoma viability, CellTiter-Glo ATP luminescence, 48 h | Potency, µM (titrated, usually from 46.1 µM), for inactives: at the top dose activity, negative = less viability, hits mostly cytotoxic | hit rate 1.6% among 360,000;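 also: NT is the 2HG producing partner of a matched IDH1 knockdown line; potency is read from the fitted curve at half-maximal effect; 0% = DMSO-treated cells and -100% = media-only wells without cells; nearly all actives have a fitted effect of over 55% in size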
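Fibrosarcoma NT cells, 750 per well in 5% FBS RPMI, were exposed to compound for 48 hours. Viability: CellTiter-Glo luminescence.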
TDP1 cell CPT: growth inhibition of DT40 Tdp1-/-;hTDP1 cells with camptothecin (screen for TDP1 inhibitors); chicken DT40 Tdp1-/-;hTDP1 cells + 20 nM CPT, ATP luminescence, 48 h; Potency, µM (top dose mostly 46.2 µM), for inactives: at the top dose activity change, negative = growth inhibition, hits mostly inhibitors; hit rate 12% among 420,000; AID 686979; also: potency is read from the fitted curve at half-maximal effect; nearly all actives have a fitted effect of over 55% in size
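Chicken DT40 Tdp1-/- cells complemented with human TDP1, 400 cells/well, exposed to compounds plus 20 nM camptothecin for at least 48 h at 37 C; viability read as ATP content by CellTiter-Glo luminescence.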
HT1080 IDH1KD tx: kills HT-1080 cells with IDH1 knockdown. HT-1080 IDH1 knockdown viability, ATP luminescence, 48 h. Potency, µM (series often up to 46.1 µM), for inactives: at the highest dose activity, negative = toxicity, hits mostly cytotoxic. hit rate 2% among 360,000. AID 686971;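 also: potency is read from the fitted curve at half-maximal effect; 0% = DMSO wells and -100% = cell-free medium wells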
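Knockdown cells (IDH1KD HT-1080) received compounds 2 h after plating at 750 cells/well and were kept 48 h at 37 °C in 5% FBS RPMI. A CellTiter-Glo luminescence read gave % activity for curve fitting.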
* marks the source's active call; other numbers are inactive results; i = inactive; ? = inconclusive; . = no result shown; [ ] = another dose, or the depositor's remark. The list is not random: actives were taken first. Their share in the collection is about 19%. Unless noted, calls follow the shape of the dose curve; as a rule, active = well fitted curve in the direction sought with a large enough effect; inconclusive = small, poorly fitted or top-dose-only effect, or another doubt; inactive = no such curve, though single readings can be large; an effect the other way counts as inactive or inconclusive. Unless noted, % is scaled to controls: 0 for no effect and ±100 for the full control effect.

SMILES	TDP1 cell noCPT	IL1B secr inh	HT1080-NT tox	TDP1 cell CPT	HT1080 IDH1KD tx
COc1ccc(C2c3c(n(C)c4ccccc34)C(=O)N2CC(=O)Nc2ccccc2F)cc1 (configuration not stated)	?	.	.	16.4µM*	.
O=C1COc2ccc(C(=O)CSc3nnc(NCc4ccccc4)s3)cc2N1	13µM*	-20.7	-2.8%	?	-8.8%
CC(=O)Nc1ccc(NC(=O)c2c(C)c(-c3ccccc3)nc3ccccc23)cc1	0.4%	18.9	-1.6%	1.5%	6.7%
Cc1ccc(-c2noc(CN(C(=O)c3ccc4c(c3)OCO4)C(C)C)n2)cc1	?	?	0.9%	?	-3.1%
CC(C)S(=O)(=O)CC(=O)c1ccc(Cl)cc1	2.9%	9.4	10.2%	3.2%	1.9%
COc1ccc(-c2noc(COc3ccccc3OC)n2)cc1OC	?	-29.4	1.2%	16.4µM*	-3.8%
S=C(NCCCc1cnc[nH]1)NCCCN(Cc1ccc(Cl)cc1)c1ncc(Br)cn1	7.94µM*	.	.	12.6µM*	.
Cc1ccc(C23CC4CC(CC(CC(=O)NC(C)(C)CO)(C4)C2)C3)cc1	14.6µM*	34.5	-16.1%	25.9µM*	-12.4%
Cc1ccc(F)cc1NC(=O)C1CCCN(c2ncccn2)C1 (configuration not stated)	-0.5%	-11.5	7.1%	-10.2%	-5.0%
Cc1cc(C)c(S(=O)(=O)NCC2CCC(C(=O)NCc3ccccn3)CC2)c(C)c1 (configuration not stated)	11.6%	-0.4	9.6%	1.9%	17.4%
COc1ccc([N+](=O)[O-])cc1NC(=O)CSc1ccc2ccccc2c1	?	16.2	?	23.1µM*	-30.0%
Cc1ccc([N+](=O)[O-])c2c1C(N1CC(C)OC(C)C1)C(C)(C)O2 (configuration not stated)	-15.1%	22.7	5.3%	14.4%	11.2%
O=C(NC(=S)N(CCCCO)C1CCCCC1)c1sc2ccccc2c1Cl	16.4µM*	45.8	?	16.4µM*	?
Cc1ccc(S(=O)(=O)N[C@H](C(=O)N2CCC(C(=O)N[C@H](C(=O)O)c3ccccc3)CC2)C(C)C)cc1	-13.9%	10.9	0.1%	2.1%	-1.4%
Cc1cc(=O)[nH]c(SCC(=O)Nc2ccc3c(c2)OCCO3)n1	-9.3%	11.2	-1.8%	14.9%	5.9%
CCOC(=O)COc1c(-c2ccc(OC)cc2)oc2ccccc2c1=O	?	10.9	5.2%	?	-4.3%
CC(=O)N1CCc2cc(S(=O)(=O)N3CCc4ccccc4C3)ccc21	?	27.1	-23.5%	?	-21.0%
CCC(=O)N1CCN(c2ccc(NC(=O)c3cc4ccccc4o3)cc2Cl)CC1	13µM*	-114.7*	?	9.2µM*	16.4µM*
C[C@@H]1C/C=C/C=C/C=C/C=C/[C@H](O[C@@H]2O[C@H](C)[C@@H](O)[C@H](N)[C@@H]2O)C[C@@H]2O[C@](O)(C[C@@H](O)C[C@H]3O[C@@H]3/C=C/C(=O)O1)C[C@H](O)[C@H]2C(=O)O	-0.5%	.	.	0.9%	.
Cc1cccc(NC(=O)CN(CC2CCCO2)C(=O)c2cc(S(=O)(=O)N(C)C)ccc2F)c1C (configuration not stated)	-12.3%	-2.3	13.0%	-1.5%	25.7%
Cn1c2ccccc2c(=O)c2ccc(C#Cc3ccc(N)cc3)cc21	16.4µM*	-28.0	?	?	?
O=C(COc1ccc(Cl)c2cccnc12)N1CCOCC1	-2.3%	-13.3	-0.3%[9.24 µM]	3.2%	1.9%
CSCCC(NC(=O)COc1ccccc1)C(=O)NCc1cccs1 (configuration not stated)	12.6%	5.6	-3.1%	-3.9%	-1.4%
CCOc1ccc(CCNC(=O)Cn2ccc3cc(S(=O)(=O)N4CCCCCC4)ccc32)cc1	13µM*	.	.	20.6µM*	.
CC(C)[C@H](NC(=O)N1CC(=O)Nc2ccccc21)C(=O)N[C@@H](C(=O)O)c1ccccc1	14.6%	1.9	6.0%	16.5%	19.2%
SMILES	TDP1 cell noCPT	IL1B secr inh	HT1080-NT tox	TDP1 cell CPT	HT1080 IDH1KD tx
COc1cccc(-c2nc(CSCC(=O)NCCc3ccc(Cl)cc3)c(C)o2)c1	?	.	.	9.2µM*	.
CCCOC(=O)C(C)n1cnc2sc(C)c(C)c2c1=O (configuration not stated)	?	1.2	0.3%	?	-6.6%
Cc1ccccc1NC(=S)NC(NC(=O)COc1ccccc1)C(Cl)(Cl)Cl (configuration not stated)	?	0.0	-11.0%	?	-9.6%
Cc1ccc(S(=O)(=O)N2CCCCC2)cc1C(=O)Nc1ccccn1	1.1%	i	7.1%	-5.0%	2.2%
CC1(C(=O)NCc2cccc(C(F)(F)F)c2)CCN1C1Cc2ccccc2C1 (configuration not stated)	20.6µM*	12.5	?	?	?
CCC12CN3CC(CC)(CN(C1)C3c1c(O)ccc3ccccc13)C2=O (configuration not stated)	-5.6%	18.0	-2.3%	-3.1%	-1.2%
CC1CCN(C(=O)c2cnn(-c3cccc(Cl)c3)c2C2CCN(C(=O)OC(C)(C)C)CC2)CC1	?	.	.	20.6µM*	.
CCOC1=C2[C@@H](CN(S(=O)(=O)c3ccccc3C)[C@H]2c2ccc(Cl)cc2)[C@H]2C(=O)N(C3CCCCC3)C(=O)[C@H]2C1	?	-4.9	-2.0%	20.6µM*	-23.4%
O=[N+]([O-])c1ccc(N=Nc2c(Cl)cc(O)cc2Cl)cc1	4.61µM*	?	6.51µM*	4.11µM*	8.2µM*
CCC(C)N1CCNCC1 (configuration not stated)	-4.0%	3.5	15.3%	-14.6%	24.8%
COc1cccc(C(NC(C)=O)c2nc(-c3cnn(C)c3)cs2)c1 (configuration not stated)	0.8%	-1.1	8.2%	?	20.9%
CC1(C)CCC[C@]2(C)[C@H]3Cc4cc(O)ccc4O[C@]3(C)CC[C@@H]12	?	38.0	?	18.4µM*	?
Cc1ccc(-c2nc3ccc(Br)cn3c2CC(C)(C)C)cc1	11.6µM*	4.2	3.0%	?	4.4%
Cc1cccc(NC(=O)c2c(C)cc(C)nc2SCC(=O)c2ccccc2)c1	16.4µM*	.	.	?	.
Cc1noc(/C=C/c2nn(C)cc2Cl)c1[N+](=O)[O-]	11.6µM*	-78.3*	-27.7%	20.6µM*	?
CC1CCCCN1CCCNc1ccc(C(CC(N)=O)NC(=O)Cc2ccc(Br)cc2)cc1[N+](=O)[O-] (configuration not stated)	-17.3%	-1.8	10.4%	-1.2%	1.6%
FC(F)(F)Sc1ccc(NC(=S)NCc2ccccc2)cc1	20.6µM*	-87.7*	-15.9%	?	-26.1%
O=C(NCc1cccnc1)c1ccccc1NS(=O)(=O)c1ccc(F)cc1F	0.9%	31.1	-5.2%	-16.6%	1.7%
Cc1cc(C(=O)CSc2nnc(-c3ccc4c(c3)OCO4)o2)c(C)n1-c1ccc(F)cc1	-2.2%	43.3	13.8%	-12.2%	0.8%
O=C(Cc1ccccc1)Nc1nccs1	-13.8%	-5.0	-0.8%	-17.4%	0.9%
CC(C)(C)C(=O)Nc1ccc(S(=O)(=O)NC2=NCCCCC2)cc1	-26.7%	6.1	-4.9%[9.24 µM]	?	2.9%
COc1ccccc1OCc1nc(-c2ccc([N+](=O)[O-])cc2)no1	?	?	9.7%	?	14.5%
Cc1ccc(C(=O)NC(=S)N2CCN(C(=O)OC(C)(C)C)CC2)cc1Br	13µM*	0.0	7.6%	18.4µM*	-0.4%
